Screening results: PubChem, National Center for Advancing Translational Sciences (NCATS)
Sampled rows, rich in hits. Any-hit rate of the full collection: about 19%.
Shiga toxin inh – inhibitors of Shiga toxin in Vero cells; inhibition, % at 38.7 µM; Vero cells, Shiga toxin protein synthesis inhibition reporter; AID 2315; 9.2% of 290,000 active; in the data active = inhibition mostly above about 28%, no sharp cut-off; inactive = mostly below about 43%; note: 0% is about no effect
SARS PLpro yeast – inhibitors of SARS-CoV papain-like protease in yeast | S. cerevisiae expressing SARS-CoV PLpro, growth rescue | Potency, µM (top dose mostly 32.9 µM), without a hit: top-dose activity, positive = growth rescue, hits mostly activators | 0.19% of 330,000 active | AID 485353; calls by dose curve; note: potency is the fitted concentration of half-maximal effect; 0% is about no effect; nearly all actives have a fitted effect of over 55% in size
Pf growth 96h – P. falciparum growth inhibition at 96 hour, primary screen for plastid delayed-death inhibitors | P. falciparum luciferase reporter growth, 96 h | Potency, µM (doses to about 28.7 µM), without a hit: at the top dose activity change, negative = inhibition, usual class: inhibitors | 6.9% of 320,000 active; note: potency is the fitted concentration of half-maximal effect; % is set by controls: 0 for no effect and ±100 for the full control effect
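Readout is luminescence from an integrated firefly luciferase in P. falciparum. Red cells, 2% hematocrit and 0.05% parasitemia final, were cultured with compound through two parasite generations (96 hours) at 37 C, 5% CO2.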
AMA1 RON2 block – disrupts binding of P. falciparum AMA1 to RON2. AlphaScreen AMA1-biotinylated RON2 peptide binding. Potency, µM (doses to about 58.2 µM), for the others: top-dose activity change, negative = inhibition, usual class: inhibitors. 0.2% of 360,000 active. AID 720542;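 note: potency is the fitted concentration of half-maximal effect; 0% = vehicle wells and -100% = peptide control; nearly all actives have a fitted effect of over 45% in size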
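AMA1 (3D7) with his tag at 25 nM final met compounds first, then biotinylated RON2 peptide at 25 nM; detection used donor plus acceptor beads, 10 µg/mL apiece, read by AlphaScreen after 30 min at room temperature.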
CHX counter – counter-screen hit for Shiga toxin inhibitors, cycloheximide; 12% of 300,000 active; max response, %; AID 2314; cell reporter, cycloheximide protein synthesis inhibition counterscreen; in the data active = max response mostly above about 13%, no sharp cut-off; inactive = mostly below about 14%; note: read at 38.3 µM for the half of the compounds with a filed dose; 0% is about no effect
Pf growth 48h – inhibits P. falciparum growth in the first generation, 48 h | P. falciparum luciferase growth in erythrocytes, 48 h | Potency, µM (titrated, usually from 28.7 µM), for inactives: at the highest dose activity change, negative = inhibition, hits mostly inhibitors | 5.9% of 310,000 active | AID 504832; note: potency is the fitted concentration of half-maximal effect; % is set by controls: 0 for no effect and ±100 for the full control effect
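Luciferase-expressing parasites in RBCs, 2% Hct / 0.1% parasitemia final; RPMI 1640 + 0.5% Albumax; 37 C, 5% CO2, one generation; luminescence read-out, lower signal = inhibition.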
* marks the source's active call; other numbers are inactive results; i = inactive; ? = inconclusive; nt = no result shown; [ ] = another dose, or the depositor's remark. Unless noted, calls come from the whole dose curve; as a rule, active = well fitted curve in the direction sought with a large enough effect; inconclusive = small, poorly fitted or top-dose-only effect, or another doubt; inactive = no such curve, though single readings can be large; an effect the other way counts as inactive or inconclusive.

SMILES	Shiga toxin inh	SARS PLpro yeast	Pf growth 96h	AMA1 RON2 block	CHX counter	Pf growth 48h
NS(=O)(=O)c1ccc(NC(=O)COC(=O)c2cnccn2)cc1	-6	-1%	11%	4%	6	26%
CC1CCCC(C)N1CCCNC(=O)c1ccc2nc(N3CCOCC3)sc2c1 (stereo not drawn)	3	-4%	79%	9%	4	-12%
CCOC(=O)/C(C#N)=C/c1c(N2CCN(c3ccccc3)CC2)nc2ccccn2c1=O	18	2%	?	0%	41*	23%
COc1ccc(O)c(/C=N/Nc2nc3ccccc3[nH]2)c1	82*	0%	2%	?	49*	1.9µM*
FCCCOc1ccc(-c2nccc(-c3ccccn3)n2)cc1	35*	-1%	39%	19%	20*	1%[0.00184 µM]
Cc1ccc(N(CC(=O)O)S(C)(=O)=O)cc1Cl	2	8%	30%	-7%	-5	14%
COc1ccccc1Nc1nc(N)nc(CSc2nccn2C)n1	45*	0%	-18%	-1%	6	22%
COc1ccc(/C(O)=C2/C(=O)C(=O)N(c3ncccn3)C2c2ccc(C(C)(C)C)cc2)cc1 (stereo not drawn)	16	5%	-17%	nt	1	17%
O=C(Nc1ccncc1NC(=O)c1cccc([N+](=O)[O-])c1)c1cccc([N+](=O)[O-])c1	22	0%	2.3µM*	-7%	3	?
CC(C)=CCC[C@H](C)CC1Cc2[nH]c(=S)[nH]c(=O)c2C(c2ccc(Cl)cc2)O1 (stereo partly drawn)	nt	nt	nt	105%	nt	nt
Cc1cccc(C)c1NC(=O)Cn1nc(-c2ccc(Cl)s2)ccc1=O	-2	-5%	-9%	-4%	-6	14%
CCCCn1nc(C(=O)Nc2nc3c(s2)CCCC3)c2ccccc2c1=O	-13	21%	6.6µM*	-4%	7	?
O=C(COc1ccc2c(c1)OCO2)Nc1cccc(F)c1	101*	-1%	8%	-14%	35*	161%
Cc1cccc(C)c1OCc1nc2ccccc2[nH]1	0	-35%	?	-14%	3	-19%
CN(C)CCNc1nc2sc3c(c2c(=O)n1-c1ccc(F)cc1)CCCCC3	-9	0%	?	-12%	-3	10µM*
Cc1cccc(C)c1NC(=O)c1nc(S(=O)(=O)Cc2ccccc2)ncc1Cl	40*	-10%	?	-11%	16*	25%
Cc1csc(NC(=O)c2ccco2)n1	-4	1%	-10%	17%	-3	11%
Cc1ccc(-c2ccc(OC(=O)c3ccc(=O)[nH]c3)c(C)c2)cc1	43	-4%	21%	-7%	12	19%
Cc1ccc(Nc2nc(N)nc(COC(=O)c3ccc(Br)o3)n2)cc1	nt	-5%	62%	-19%	nt	26%
O=C(Nc1cc2c(oc1=O)CCCC2=O)c1ccc(Cl)cc1	23	1%	57%	?	20*	47%
CC(=O)Oc1ccc(/C=C2\N=C(C3CCCCC3)OC2=O)cc1	-3	0%	?	-21%	4	9%
CN(/C(=N/S(=O)(=O)c1cccs1)c1ccccc1)c1ccccc1	-11	-13%	-22%	-5%	-3	-9%
O=C1N(Cc2cccc(Cl)c2)C[C@@H]2C[C@@H](c3cccn3-c3cccnc3)N3CCC[C@@]123	-6	0%	18%	-13%	1	9.3µM*
CC1CCc2cc(F)ccc2N1S(=O)(=O)c1ccc(Cl)nc1 (stereo not drawn)	-8	-14%	?	6%	-3	?
COc1ccc(C(CNC(=O)COc2cccc(C)c2)N2CCCC2)cc1 (stereo not drawn)	nt	-3%	13µM*	-7%	nt	?
SMILES	Shiga toxin inh	SARS PLpro yeast	Pf growth 96h	AMA1 RON2 block	CHX counter	Pf growth 48h
c1ccc2c3c([nH]c2c1)C(C1CCCCC1)N(Cc1ncc[nH]1)CC3 (stereo not drawn)	-5	1%	?	?	9	2.1µM*
CCc1ccc2nc3c(c(C(=O)O)c2c1)CCC3	21	0%	?	1%	19	-6%
CCOc1ccc(-c2cnc3ccccc3n2)cc1	96*	-1%	i	13%	40*	67%
COc1ccc(OC)c(N2C(=O)CC(Cc3ccc(C)cc3)C2=O)c1 (stereo not drawn)	2	-6%	49%	-8%	-3	0%
O=C(N/N=C/c1ccccn1)c1cccc([N+](=O)[O-])c1	55*	0%	-2%	92%	8.8*	?
CC(C)(C)C(=O)/C=C(\N)c1ccncc1	-6	-2%	?	10%	-1	3%
